Test results as given in PubChem BioAssay (NCI).
About 79,000 compounds went through this panel and 15% of them were active in at least one assay; those are over-represented in the sample as a whole. Cut-off read from the data, not from the text of the source: active = growth inhibition above about 70%; inactive = the rest.

Experiments:
[1] = NCI Yeast Anticancer Drug Screen. Data for the rad50 strain (AID 155);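 note: 0% = growth of vehicle-only cultures of the same strain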; conditions: S. cerevisiae rad50 strain growth inhibition; at 50.0 µM; active compounds read high
Outline: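 Genetically altered yeast (DNA repair pathway); compound treatment; growth inhibition vs vehicle ctrl.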

[2] = NCI Yeast Anticancer Drug Screen. Data for the mec2-1 strain (AID 157); conditions: S. cerevisiae mec2-1 strain, at 50.0 µM, active compounds read high
Outline: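 Test agents were screened against the mec2-1 yeast strain, with defined DNA repair or cell cycle alteration. Growth was scored as inhibition against vehicle-only controls.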

[3] = NCI Yeast Anticancer Drug Screen. Data for the sgs1 mgt1 strain (AID 161);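 note: 0% = growth of cultures given vehicle only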; conditions: S. cerevisiae sgs1 mgt1 strain, at 50.0 µM, active compounds read high
Outline: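 Mutant yeast exposed to compound; growth scored against vehicle-only wells.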

[4] = NCI Yeast Anticancer Drug Screen. Data for the cln2 rad14 strain (AID 165);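 note: 0% = growth equal to vehicle treated cultures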; conditions: S. cerevisiae cln2 rad14 strain, at 50.0 µM, active compounds read high
Outline: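 Growth of compound-exposed yeast (cln2 rad14 genotype) measured and expressed as inhibition relative to vehicle.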

[5] = NCI Yeast Anticancer Drug Screen. Data for the bub3 strain (AID 167); conditions: S. cerevisiae bub3 mutant strain, at 50.0 µM, active compounds read high
Outline: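 Yeast carrying a defined mutation is treated with each compound, and growth is compared with that of vehicle-exposed cells to give inhibition.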

[6] = NCI Yeast Anticancer Drug Screen. Data for the mlh1 rad18 strain (AID 175); conditions: S. cerevisiae mlh1 rad18 strain growth inhibition; at 50.0 µM; active compounds read high
Outline: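 In this whole-cell yeast screen, a strain with altered DNA damage repair is challenged with compound, and its growth is measured against matched vehicle-treated controls.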

Measured: growth inhibition

O=[N+]([O-])c1ccc(Oc2ccc3ccccc3c2)c([N+](=O)[O-])c1
inactive: [1] -1.4% | [2] -17.9% | [3] 1.8% | [4] -56.5% | [5] -9.75% | [6] -14.3%

COc1ccc(/C=N/Nc2nc(C)c3c(n2)Nc2ccccc2NC3=O)cc1
inactive: [1] -15.2% | [2] 10.2% | [3] 3.55% | [4] -1.95% | [5] -1.45% | [6] -19.8%

COc1ccc(C(=O)c2ccc(C(=O)O)cc2)c(OC)c1
inactive: [1] -5.4% | [2] -17.5% | [3] -14.6% | [4] -48.6% | [5] 5.95% | [6] -27.6%

c1ccc2cc(N=Nc3cccc4ccccc34)ccc2c1
inactive: [1] -10.5% | [2] -17.9% | [3] 1.15% | [4] -19% | [5] 1.1% | [6] -7.75%

COc1cc(/C=C2/C(=O)N(C(=O)c3ccc(Cl)cc3)N=C2C)cc(OC)c1OC
inactive: [1] 10% | [2] -5.75% | [3] 2.95% | [4] -48.1% | [5] 24.6% | [6] 39%

CCC1CCCC1=O (stereo not drawn)
inactive: [1] -8.75% | [2] -10.1% | [3] -9.9% | [4] 8.6% | [5] 10.4% | [6] -8.55%

Cc1cc(=NO)cc(C)n1O
inactive: [1] 43.5% | [2] 21% | [3] 54.9% | [4] -3.3% | [5] 3.55% | [6] 7.85%

CCN(CC)CCOC(=O)c1ccc(NC(=O)OCCC(C)OC(=O)Nc2ccc(C(=O)OCCN(CC)CC)cc2)cc1 (stereo not drawn)
inactive: [1] -1.55% | [2] 1.2% | [3] -1.65% | [4] -4.4% | [5] -6.6% | [6] 11.9%

CSc1sc2ccc(S(=O)(=O)O)cc2[n+]1C
inactive: [1] 24.1% | [2] -6.7% | [3] 15.7% | [4] -4.4% | [5] -1.85% | [6] 9.8%

CCOCCOC(=O)CCCCCCCCC(=O)OCCOCC
inactive: [1] 9.7% | [2] 11.9% | [3] 12.6% | [4] 37.9% | [5] 25.6% | [6] 25.9%

Cc1cc2c(c(C(N)=O)c1C)-c1cccc(Cl)c1C2=O
inactive: [1] 13.1% | [2] 12.2% | [3] 9.7% | [4] 11% | [5] 1.35% | [6] -1.3%

CC1CCOC2(CCCCC2)O1 (stereo not drawn)
inactive: [1] -12.6% | [2] -7.15% | [3] -8.85% | [4] -32.9% | [5] -2.65% | [6] 16.2%

COC[C@@H](N=Cc1ccc(OC)cc1)C(C)C
inactive: [1] -12.2% | [2] -19.4% | [3] -49.6% | [4] -28.8% | [5] 25.9% | [6] -30.5%

CC1CCCN2C(=O)CN(Cc3ccccc3)CC(=O)N12 (stereo not drawn)
inactive: [1] 9.85% | [2] -3.3% | [3] -8.55% | [4] 13.4% | [5] 3.1% | [6] -4.45%

CCOC(=O)c1c(C)[nH]c(C2=NCCC2)c1C
inactive: [1] -8.7% | [2] 5.3% | [3] 1.7% | [4] -55.9% | [5] 2.95% | [6] -5.95%

COC(=O)CCC(=O)O
inactive: [1] 8.6% | [2] -0.1% | [3] 11.2% | [4] -8.05% | [5] -2.05% | [6] 43.4%

CCCCCCCCCCCC1=C(O)C(=O)C(I)=C(O)C1=O
inactive: [1] 63.2% | [2] 58.5% | [3] 63.1% | [4] 51.3% | [5] 14.4% | [6] 54.7%

COc1ccc(-c2c(C(=O)O)cc(O)c3cc(OC)c(OC)cc23)cc1OC
inactive: [1] 6.4% | [2] -2.9% | [3] 5% | [4] 26.4% | [5] 3.3% | [6] -0.75%

CC(C)(C)CC(=O)Nc1ccccc1
inactive: [1] 28.9% | [2] -4.15% | [3] -17.1% | [4] 13.7% | [5] -8.9% | [6] 9.25%

COc1cccc(Oc2ccc(C)cc2)c1
inactive: [1] 17.2% | [2] -12.8% | [3] -18.6% | [4] -19.1% | [5] 8.95% | [6] -21.9%

COc1ccc2c(c1)CCc1cc(OC)ccc1/[N+]([O-])=[N+]\2[O-]
inactive: [1] -1.2% | [2] 1.25% | [3] 6.8% | [4] -70.8% | [5] -5.1% | [6] 14.8%

Cc1cccc2cc3ccc4ccccc4c3cc12
inactive: [1] 29.7% | [2] 13.8% | [3] 21.9% | [4] 14.8% | [5] 4.1% | [6] 20.6%

Cc1ccc(C(C#N)c2ccc(N)cc2)cc1 (stereo not drawn)
inactive: [1] 21.9% | [2] -21.3% | [3] 29.9% | [4] 17.1% | [5] 20.2% | [6] 32.5%

CCn1c2ccc(N(C)C)cc2c2cc(N(C)C)ccc21
inactive: [1] -25.4% | [2] -38.5% | [3] -24.1% | [4] -38.8% | [5] -18.5% | [6] -52.4%

FC(F)(F)c1cc(-c2ccc(C3Nc4ccccc4-n4cccc43)o2)cc(C(F)(F)F)c1 (stereo not drawn)
inactive: [1] 11.7% | [2] -23.4% | [3] 24.2% | [4] 6.65% | [5] 25.4% | [6] 30.3%

CCC(CC)C(=O)OCCc1ccccc1
inactive: [1] 5% | [2] 3.05% | [3] -2.35% | [4] -6.3% | [5] 9.9% | [6] 0.75%

CCn1c(=O)c(C#N)c2n(CC)c3cc(C)c(C)cc3n2c1=O
inactive: [1] -13.5% | [2] -2.9% | [3] -11% | [4] -24.2% | [5] -31.3% | [6] -20.4%

CN(C)CCOC(=O)c1cccc(CCl)c1
inactive: [1] 15.9% | [2] 6.3% | [3] 5.75% | [4] 44.4% | [5] 25.4% | [6] 7.95%

Cc1cc(C)n2nc3c4ccsc4ncc3c2n1
inactive: [1] -5.2% | [2] -5.45% | [3] -15.9% | [4] 2.45% | [5] 0.1% | [6] -6.8%

Cc1ccccc1-n1c(SCC(=O)NC(=O)Nc2cccc(Cl)c2)nc2c(Br)cc(Br)cc2c1=O
inactive: [1] -22.9% | [2] -5.5% | [3] 0.1% | [4] -16.1% | [5] -12.6% | [6] -2.75%

O=[N+]([O-])c1ccc(/C=N\NC(=S)Nc2ccc3cn[nH]c3c2)cc1
inactive: [1] 19.9% | [2] 14.6% | [3] 7.6% | [4] -1.7% | [5] 17.4% | [6] -9.65%

C1CCC(CCC2CCCC[N-]2)[N-]C1.[I][Co][I] (stereo not drawn)
inactive: [1] 48.3% | [2] 27.9% | [3] 47% | [4] -3% | [5] 33.7% | [6] 43.5%

Cc1ccc(NC(=O)CCc2cc(C(C)(C)C)nc(=S)[nH]2)cc1C
inactive: [1] -36.6% | [2] -27.5% | [3] -46.5% | [4] -30.6% | [5] -35.8% | [6] -34%

CC(CO)(CO)[N+](=O)[O-]
inactive: [1] 19.2% | [2] 9.65% | [3] -5.85% | [4] -46.5% | [5] 6.25% | [6] 19.9%

CC(=O)NC(Cc1ccc(F)cc1)C(=O)O (stereo not drawn)
inactive: [1] -1.75% | [2] -7.85% | [3] -18.1% | [4] -19.7% | [5] -27.6% | [6] -17.9%

CC(C)(C)OC(=O)C1C(=O)CC(c2ccccc2)C1c1ccccc1 (stereo not drawn)
inactive: [1] -3.05% | [2] -3% | [3] 1.25% | [4] -7.8% | [5] -5.7% | [6] -1.9%

CC1OC(OCC2OC(Oc3ccc4c(=O)c(-c5ccc6c(c5)OCO6)coc4c3)C(O)C(O)C2O)C(O)C(O)C1O (stereo not drawn)
inactive: [1] 15.1% | [2] 3.15% | [3] 12.6% | [4] 28.1% | [5] 20.4% | [6] 8.85%

Cc1ncc(Cl)c2cc3ccccc3cc12
inactive: [1] -2.4% | [2] 2.1% | [3] -0.7% | [4] -24.6% | [5] -3.25% | [6] -7.55%
